High-throughput results deposited in PubChem by several laboratories.
DTT redox prof – compounds producing H2O2 with reducing agent – biochemical, NIH compound library profiling, artefact control for MLSCN library redox annotation, primary screen | DTT-dependent redox cycling H2O2, phenol red/HRP absorbance; 100% = 100 µM peroxide control, 0% = buffer | activation, % at 10 µM | 0.03% of 200,000 active;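 active = activation of at least 50% relative to the plate's high and low controls in the primary single-dose screen; inactive = activation below 50%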;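 note: compound incubated with DTT at 0.8 mM final as the reducing agent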
SUMO HTRF inh – blocks human SUMOylation mediated by UBC9; P63279; HTRF SUMOylation assay, SAE1/SAE2 + UBC9, in vitro; inhibition, % at 35 µM; 0.36% of 290,000 active; AID 2006; in the data active = inhibition above about 50%, passing the limit was not always enough
PERK inhibitor – blocks human PERK kinase. 0.17% of 220,000 active. CHO PERK-DD fusion, SEAP luminescence translation reporter. Q9NZJ5. inhibition, % at 5.6 µM;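 active = inhibition above the mean inhibition of all tested compounds plus 3 SD, set separately per screening campaign, cut at about 2.9% in these data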;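 note: PERK kinase domain activated by AP20187 dimerizer at 100 nM; 0% = DMSO with dimerizer and 100% = rapamycin at 8.4 µM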
p97 ATPase inh – blocks human p97 ATPase activity; 0.42% of 220,000 active; P55072; AID 1481; recombinant p97 ATPase, Kinase-Glo ATP luminescence, 3 h; inhibition, % at 8 µM; in the data active = inhibition above about 15%;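 note: 0% = DMSO vehicle and 100% = wells lacking enzyme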
Target sequence (P55072 whole entry, looked up): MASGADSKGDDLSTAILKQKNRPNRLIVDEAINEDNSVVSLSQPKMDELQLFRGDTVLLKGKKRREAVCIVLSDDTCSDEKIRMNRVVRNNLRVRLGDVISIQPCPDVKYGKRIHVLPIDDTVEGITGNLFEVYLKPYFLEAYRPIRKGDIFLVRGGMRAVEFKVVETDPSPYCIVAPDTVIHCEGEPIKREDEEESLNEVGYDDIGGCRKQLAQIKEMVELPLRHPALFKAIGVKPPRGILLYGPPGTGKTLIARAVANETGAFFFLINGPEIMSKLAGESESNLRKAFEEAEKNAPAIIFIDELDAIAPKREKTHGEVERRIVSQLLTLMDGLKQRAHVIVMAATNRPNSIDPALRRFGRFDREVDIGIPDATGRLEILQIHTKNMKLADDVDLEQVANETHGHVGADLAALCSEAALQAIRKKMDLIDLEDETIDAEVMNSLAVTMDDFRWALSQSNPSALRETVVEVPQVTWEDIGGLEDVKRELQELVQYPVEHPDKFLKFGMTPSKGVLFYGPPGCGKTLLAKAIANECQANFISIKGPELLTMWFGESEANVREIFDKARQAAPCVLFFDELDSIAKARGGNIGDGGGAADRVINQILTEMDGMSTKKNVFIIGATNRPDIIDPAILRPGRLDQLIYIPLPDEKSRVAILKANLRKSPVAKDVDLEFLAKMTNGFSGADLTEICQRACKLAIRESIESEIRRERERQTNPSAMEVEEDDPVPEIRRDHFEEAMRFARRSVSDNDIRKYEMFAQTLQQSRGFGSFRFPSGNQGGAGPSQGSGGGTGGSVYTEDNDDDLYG
p97 confirm – confirmation of human p97 ATPase inhibitors; shares compounds with p97 ATPase inh; inhibition, % at 8 µM; AID 1517; 44% of 760 active; recombinant p97 ATPase, Kinase-Glo ATP luminescence;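 active = percent inhibition of p97 ATPase above a set limit, the primary screen's mean plus 3 SD, cut at about 15% in these data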;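 note: 0% = DMSO wells and 100% = wells lacking p97 protein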
Starred values were filed as active, the others as inactive; x = not tested or not shown. Most compounds without a hit are left out; they make up all but 0.69% or so of the library.

SMILES	DTT redox prof	SUMO HTRF inh	PERK inhibitor	p97 ATPase inh	p97 confirm
COc1cccc(CC(=S)N2CCOCC2)c1	-0.2	24.0	1.0	15.7*	7.9
Cc1nn(-c2ccccc2)c(Cl)c1/C=N/Nc1ccc(Cl)c(C(=O)O)c1	-0.3	-5.3	0.8	5.3	x
Cc1ccc(NC(=O)CN(C)C(=O)CSc2nc3ccccc3c(=O)n2Cc2ccco2)cc1	2.0	2.4	-0.1	19.4*	7.1
COCCOC1CCN(C(=O)C2CCC(=O)N(CCc3ccc(OC)cc3)C2)CC1 (stereo not given)	x	16.2	x	x	x
CCCC(=O)NC(c1ccccc1Cl)c1ccc2cccnc2c1O (stereo not given)	x	92.8*	x	x	x
COc1ccc(OC)c2sc(NC(=O)CCS(=O)(=O)c3ccccc3)nc12	-3.6	x	-0.5	18.9*	25.3*
Nn1cnnc1N/N=C\c1ccc(-c2ccccc2[N+](=O)[O-])o1	6.2	98.5*	0.2	27.3*	6.6
Cc1csc2c(=O)sc(NC(=O)c3cccs3)nc12	x	27.2	0.5	34.3*	28.0*
CN1CCN(c2nc3ccccc3nc2C(C#N)S(=O)(=O)c2ccccc2)CC1 (stereo not given)	x	10.8	1.2	5.1	x
CCCCC#Cc1cncc(C(=O)NN)c1	x	4.7	1.4	-1.1	x
CC1CC(C)CN(S(=O)(=O)CC23CCC(CC2=O)C3(C)C)C1 (stereo not given)	x	1.3	x	x	x
COC(=O)c1c(C)oc(C)c1S(=O)(=O)NCc1cccs1	x	6.8	1.2	2.6	x
Cc1c(Br)c(O)c(Br)c2sc(=O)oc12	x	51.3	0.6	22.4*	6.6
O=C(CSCc1ccccc1Cl)NNC(=S)Nc1ccccc1	-4.0	-157.6	0.7	1.6	x
C=CCNC(=S)Nc1ccc2nsnc2c1	-0.2	99.3*	1.2	28.6*	1.0
Fc1ccccc1-c1nc(NCc2ccco2)c2ccccc2n1	0.0	4.1	0.8	21.5*	28.0*
Oc1cc2c(cc1C(c1ccc(Br)cc1)N1CCCC1)OCO2 (stereo not given)	-0.2	10.7	1.4	1.6	x
CC(C)c1ccc(CN(C(=O)c2ccco2)C2CCS(=O)(=O)C2)cc1 (stereo not given)	x	6.3	x	x	x
O=[N+]([O-])c1cccc(S(=O)(=O)N2CCN(c3ccccn3)CC2)c1	x	0.0	x	x	x
O=C(NCC1CCCO1)c1ccc(CNS(=O)(=O)c2cccc(Cl)c2)cc1 (stereo not given)	-0.8	2.3	0.1	1.0	x
COCCNC(=S)Nc1ccc2nsnc2c1	0.3	98.1	0.6	-0.3	x
CCOc1ccc(NS(=O)(=O)c2coc(C(N)=O)c2)cc1	x	-8.4	x	x	x
CC(=O)c1cccc(CN2CCCC(N3CCN(c4ccccc4F)CC3)C2)c1 (stereo not given)	x	-2.6	x	x	x
Cc1ccc(C)c(S(=O)(=O)C(C#N)c2nc3ccccc3nc2N2CCCC2)c1 (stereo not given)	0.3	99.3	-0.1	19.0*	7.9
CCOC(=O)c1ccc(N(C(=O)c2cnccn2)C(C(=O)NC2CCCCC2)c2cn(C)nc2C)cc1 (stereo not given)	1.6	13.4	0.8	22.3*	8.9
SMILES	DTT redox prof	SUMO HTRF inh	PERK inhibitor	p97 ATPase inh	p97 confirm
O=C(CCS(=O)(=O)Cc1ccccc1F)NCCc1ccc(Cl)cc1	x	-3.5	x	x	x
CC(=O)Nc1ccc(NC(=O)C(C)n2nc(C)c([N+](=O)[O-])c2C)cc1 (stereo not given)	-0.2	15.4	3.0*	2.0	x
COc1cccc(OCCNC(=O)c2cc(OC)c(OC)c(OC)c2)c1	x	3.1	x	x	x
Cc1ccc(NC(=S)NCC2CCCO2)c(OC(F)F)c1 (stereo not given)	0.2	12.7	1.2	2.9	x
Cc1ccc(C)c(SCC(=O)OC/C(O)=C(\C#N)c2nc3ccccc3[nH]2)c1	0.2	40.9	-0.5	18.0*	39.9*
CC(=O)Nc1ccc(Nc2cc(C)c3ccccc3n2)cc1	x	6.5	x	x	x
CCOC(=O)C1CCCN(S(=O)(=O)c2cn(C)c(=O)n(C)c2=O)C1 (stereo not given)	0.2	15.0	2.1	16.8*	3.2
Cc1ccc(-c2[nH]c(-c3ccc(C(=O)O)cc3)nc2-c2ccccc2)cc1	-0.4	57.6*	0.9	-2.4	x
CCOC1OC2C(CO)OC(n3cnc4c(N)ncnc43)C2O1 (stereo not given)	-1.1	14.7	0.9	-1.4	x
CN1C(=O)C2(c3ccccc31)C1CCCC=C1C(C#N)=C(N)C2(C#N)C#N (stereo not given)	3.1	1.2	0.2	17.0*	12.7
Cc1ccc(C(C(=O)NCc2ccco2)N(C(=O)Cn2nnc3ccccc32)c2ccccc2)o1 (stereo not given)	0.0	1.5	-1.6	16.3*	8.3
CCN(CC(=O)NC(C)C)Cc1nc2c(Br)cc(Br)cc2c(=O)[nH]1	x	16.2	0.2	8.3	x
O[C@@H]1COC(Nc2ccc(N=Nc3ccccc3)cc2)C[C@@H]1O (stereo not given in full)	x	-2.4	2.2	6.3	x
Cc1cc(Cl)ccc1OCC(=O)N/N=C/c1ccc(OC2OC(CO)C(O)C(O)C2O)cc1 (stereo not given)	x	6.3	0.0	-7.1	x
CC1(C)Cc2nc3nc(SCC(=O)Nc4ccccc4)nc(N)c3cc2CO1	0.4	23.7	0.8	1.8	x
COc1ccc(OCc2nc(-c3ccc(F)c(F)c3)cs2)cc1	x	0.5	3.3*	-0.7	x
CC(C)=CCc1c(O)ccc2c1OC(c1ccc(O)c(O)c1)CC2=O (stereo not given)	-1.4	3.0	1.1	13.4	x
O=C1/C(=C\c2ccc(O)cc2)SC(=S)N1Cc1ccccc1	x	7.3	x	x	x
CC(=O)Nc1cn(-c2ccccc2)nc1-c1ccccc1	-0.6	11.8	0.3	0.1	x
COc1cccc(CN2CC(C(=O)N3CCOCC3)CCC2=O)c1 (stereo not given)	x	9.1	x	x	x
C=CCNC(=O)C(C#N)c1nc2ccccc2nc1N1CCCCCC1 (stereo not given)	-2.7	96.5	-0.2	20.6*	-1.5
Cc1ccc(NC(=O)CCSc2nnc(C)s2)cc1	2.5	10.8	2.9*	0.6	x
N#CC(c1nc2ccccc2nc1N1CCCC1)S(=O)(=O)c1ccccc1 (stereo not given)	-0.1	99.2	0.2	17.2*	4.1
COc1cc(OC)c(/C=N/NC(=O)c2ccncc2)cc1Br	-0.3	28.1	1.7	2.8	x
CC(C)c1nnc(NC(=O)C2CCCCC2)s1	-0.4	3.0	0.9	15.8*	2.2
CC(=O)C1=C(C)OC2(O)c3ccccc3C(=O)C12O (stereo not given)	x	x	1.0	20.0*	7.7
O=C(O)c1cc(-c2c[nH]c3ccccc23)nc2ccc3ccccc3c12	0.5	23.7	0.3	19.7*	19.6*
COc1ccc(N(C(=O)c2csnn2)C(C(=O)NC2CCCC2)c2cccs2)cc1 (stereo not given)	x	-3.2	x	x	x
COc1ccc(S(=O)(=O)n2nc(-c3cc(OC)c(OC)c(OC)c3)cc2N)cc1OC	-0.1	16.7	-0.5	3.5	x
S=c1nc(C2COc3ccccc3O2)[nH][nH]1 (stereo not given)	0.6	-13.8	-0.5	4.3	x
